Bioassay records (PubChem BioAssay)
Pf growth 48h: Primary qHTS for delayed death inhibitors of the malarial parasite plastid, 48 hour incubation; P. falciparum luciferase growth in erythrocytes, 48 h; Potency, µM (top dose mostly 28.7 µM), for inactives: at the highest dose activity change, negative = inhibition, actives largely listed as inhibitors; 5.9% of 310,000 active; further: potency means the concentration at half of the fitted maximal effect; on the % scale 0 is the no-effect control and ±100 the full control effect
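Firefly luciferase activity from engineered P. falciparum reports growth; inhibitors lower the luminescent signal. Cultures contained 2% hematocrit erythrocytes at 0.1% final parasitemia.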
Pf growth 96h: Primary qHTS for delayed death inhibitors of the malarial parasite plastid, 96 hour incubation; P. falciparum luciferase reporter growth, 96 h; 6.9% of 320,000 active; AID 504834, 2011; Potency, µM (highest dose often 28.7 µM), inactives show top-dose activity change, negative = inhibition, actives largely listed as inhibitors; further: potency means the concentration at half of the fitted maximal effect; on the % scale 0 is the no-effect control and ±100 the full control effect
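96 h incubation, 37 C, 5% CO2, of luciferase-reporter P. falciparum-infected RBCs (2% hematocrit, 0.05% parasitemia final) with test compounds; endpoint luminescence.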
Cycloheximide cs: Cycloheximide Counterscreen for Small Molecule Inhibitors of Shiga Toxin; cell reporter, cycloheximide protein synthesis inhibition counterscreen; max response, %; 12% of 300,000 active; in the data active means max response mostly above about 13%, no sharp cut-off; inactive means mostly below about 14%; further: read at 38.3 µM for the half of the compounds with a filed dose; 0% is about no effect
NS1 function inh: qHTS Assay for Inhibitors of Influenza NS1 Protein Function; Potency, µM (titrated, usually from 46.1 µM), for the others: top-dose activity, positive = more growth; 0.4% of 270,000 active; calls by dose curve; further: potency means the concentration at half of the fitted maximal effect; actives are rising curves; nearly all actives have a fitted effect of over 50% in size
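Compounds were scored for reversing the slow growth caused by influenza A NS1 in S. cerevisiae, measured by optical density at 600 nm. Assay medium contained 2% galactose at pH 6.0; NS1-free yeast of the same strain were the positive control.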
Giardia FBPA inh: qHTS Assay for Inhibitors of Fructose-1,6-bisphosphate Aldolase from Giardia Lamblia; A8B2U2; purified Giardia FBPA; Potency, µM (doses to about 59.6 µM), for inactives: at the top dose activity, negative = inhibition, hits mostly inhibitors; 0.71% of 290,000 active; further: potency means the concentration at half of the fitted maximal effect; on the % scale 0 is the no-effect control and ±100 the full control effect; nearly all actives have a fitted effect of over 55% in size
Target sequence (A8B2U2 whole entry, looked up): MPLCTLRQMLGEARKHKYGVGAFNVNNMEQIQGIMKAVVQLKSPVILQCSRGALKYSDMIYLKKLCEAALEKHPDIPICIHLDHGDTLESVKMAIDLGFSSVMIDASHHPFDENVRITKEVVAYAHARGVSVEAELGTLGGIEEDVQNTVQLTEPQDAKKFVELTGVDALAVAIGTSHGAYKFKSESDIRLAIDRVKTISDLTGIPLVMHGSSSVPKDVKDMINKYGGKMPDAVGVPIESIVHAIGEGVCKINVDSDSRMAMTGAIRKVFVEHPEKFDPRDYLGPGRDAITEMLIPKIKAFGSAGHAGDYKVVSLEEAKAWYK
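40 nM FBPA preincubated 10 min at RT with compound (up to 57.5 uM final), then substrate plus GAPDH/TPI/NAD/arsenate coupling and diaphorase/resazurin added. Fluorescence read after 20 min at RT, 525/598 nm.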
Shiga inhibitor: A qHTS for Small Molecule Inhibitors of Shiga Toxin. Vero cells, Shiga toxin protein synthesis inhibition reporter. inhibition, % at 38.7 µM. 9.2% of 290,000 active. AID 2315, 2010; in the data active means inhibition mostly above about 28%, no sharp cut-off; inactive means mostly below about 43%; further: 0% is about no effect
* hit, by the source's call; ? = inconclusive; · = no result given; [ ] = another dose, or the depositor's remark. In the library only some 21% were active in any assay of this set; here they are far more common. Unless noted, the call rests on the fitted dose curve; in most records, active means well fitted curve in the direction sought with a large enough effect; inconclusive means small, poorly fitted or top-dose-only effect, or another doubt; inactive means no such curve, though single readings can be large; an effect the other way counts as inactive or inconclusive.

SMILES | Pf growth 48h | Pf growth 96h | Cycloheximide cs | NS1 function inh | Giardia FBPA inh | Shiga inhibitor
O=C(CCSc1ccc(Cl)cc1)N1CCOCC1 | 160% | 122% | 29* | -11% | 2% | 53*
CCOc1ccccc1OCCCC(=O)N1CCN(S(=O)(=O)c2ccc(Cl)cc2)CC1 | 13µM* | ? | · | · | · | ·
Cn1c(CNC(=O)CCNC(=O)c2cccc(Br)c2)cc(=O)n(C)c1=O | -11% | -31% | 5 | 27% | · | -8
N=c1n(CCN2CCCCC2)c2ccccc2n1CC(O)c1ccc(Cl)c(Cl)c1 (centres undefined) | · | 0.29µM* | -9 | 12% | 4% | -12
Cc1ccc(C)c(C(C)NC(=O)C2CCCC2)c1 (centres undefined) | -22% | 60% | -1 | 4% | 11% | -1
Cc1ccc(S(=O)(=O)Nc2nc3ccccc3nc2N2CCN(c3ccccc3F)CC2)cc1 | 3% | · | -4 | ? | 13% | -8
CC1C(NC(=O)/C(=N/OC(C)(C)C(=O)O)c2csc(N)n2)C(=O)N1S(=O)(=O)O (centres undefined) | · | · | · | · | -11% | ·
O=C(Nc1ccccn1)C1COc2ccccc2O1 (centres undefined) | 51% | 5.9µM* | 32* | 4% | -5% | 64*
O=c1c2c(-c3ccccc3)csc2nc2n1CCC2 | -18% | -12% | -1 | -47% | 5% | -1
CC(C)CCN1CCN(CC#Cc2ccccc2)CC1CCO (centres undefined) | ? | 1% | 8 | 5% | 2% | -11
COc1ccccc1CO/N=C/c1cccn1-c1nccc(N(C)C)c1C#N | · | ? | -2 | 4% | 1% | -8
O=C(NCc1cn2ccccc2n1)C1CCC(=O)N(Cc2ccccc2F)C1 (centres undefined) | 21% | 83% | -3 | 14% | · | 24
COc1ccc(C(=O)NC2=Nc3ccccc3N=C(C)C2c2ccccc2)cc1 (centres undefined) | ? | ? | 44* | -1% | -20% | 190*
COc1ccc(OC)c(C2=NOC(C(=O)N3CCCc4ccccc43)C2)c1 (centres undefined) | 5% | · | 56* | -117% | 1% | 84*
CNc1ncnc2ccc(-c3cccc(OC)c3)cc12 | · | · | · | · | 0% | ·
COCC(=O)N1CCC2(CC1)CN(Cc1ccc(C#N)cc1)C2 | · | · | · | · | 0% | ·
c1ccc(Cn2ccc(-c3cnc(-c4ccccc4)s3)n2)cc1 | · | 286% | 41* | -93% | -5% | 109*
O=C(COC(=O)Cc1ccc(F)cc1)NC(=O)c1ccccc1 | 19% | -3% | · | · | · | ·
O=C(Nc1ccno1)Nc1ccc(Cl)cc1Cl | 11% | 30% | 11* | -47% | -11% | 6
Cc1cc(=O)[nH]c(Nc2cccc(C(F)(F)F)c2)n1 | ? | 13µM* | 14 | 9% | -7% | -31
Cc1noc(C)c1C(=O)Nc1cccc(S(=O)(=O)N2CCCCC2)c1 | -15% | 8.3µM* | · | · | · | ·
COc1ccc(NC(=O)CC2Nc3ccccc3NC2=O)c([N+](=O)[O-])c1 (centres undefined) | ? | -5% | 9 | · | -5% | 5
O=C(CCc1nnc(-c2ccccc2)o1)NCc1c(F)cccc1F | 0% | 13µM* | 13 | -3% | 3% | 10
Cc1noc(NS(=O)(=O)c2ccc(N/C=C/C(=O)c3ccc4c(c3)OCO4)cc2)c1C | 48% | ? | 59* | -39% | · | 120*
CCCCNC(=O)C(c1ccc(OCC(=O)OC)c(C(=O)OC)c1)N(CCc1ccccc1)C(=O)CCCCCN1C(=O)NC(c2ccc(-c3ccccc3)cc2)C(C(=O)OCc2ccccc2)=C1C (centres undefined) | 1.9µM* | 2.1µM* | -1 | ? | 4% | -3
SMILES | Pf growth 48h | Pf growth 96h | Cycloheximide cs | NS1 function inh | Giardia FBPA inh | Shiga inhibitor
CC(C)(C)c1cc[n+](C2=C([O-])c3ccccc3C(=O)/C2=N\S(=O)(=O)c2cccs2)cc1 | 1.3µM* | 2.1µM* | 41* | -6% | ? | 73*
COc1ccc2nc(C)c(C(N)=O)cc2c1 | 16% | 27% | -1 | -1% | -3% | -4
O=C(NC1CCCC1)c1cc(S(=O)(=O)N2CCOCC2)c(Cl)cc1Cl | -30% | 4.7µM* | 6 | 1% | 0% | -11
O=S(=O)(NCc1cccs1)c1ccccc1Cl | -2% | 11% | · | · | · | ·
N/C(=N\OC(=O)N1CCOCC1)c1ccc(Cl)cc1 | 9.3µM* | ? | 55* | -8% | -2% | 53*
CCc1ccccc1N1CSC2=C(C#N)C(c3cc(OC)c(OC)cc3OC)CC(=O)N2C1 (centres undefined) | 13µM* | 68% | 6 | 10µM* | 4.5µM* | -24
Cc1cc2c(s1)c1cnn(Cc3ccccc3)c(=O)c1n2C | · | · | -4 | · | · | -5
CCN(CC)c1ccc(NC(=O)CN2CCN(CC(=O)Nc3ccc(OC)cc3)CC2)cc1 | ? | 0% | -2 | -2% | -6% | -7
Cc1nn(Cc2ccccc2)c(C)c1NC(=O)c1cc2nc(-c3ccco3)cc(C(F)(F)F)n2n1 | 12µM* | -10%[5.75 µM] | 6 | -30% | 0% | -4
COc1cc(OC)cc(-c2nc3ccccc3c(=O)n2OC(=O)c2ccc(C)c(C)c2)c1 | 0% | ? | 9 | -2% | 2% | 18
COC(=O)c1ccc2c(=O)n(Cc3ccc(C(=O)NCCCN4CCC(C)CC4)cc3)c(=S)[nH]c2c1 | ? | ? | 11 | · | 3% | 25
Nc1c(C(=O)Nc2ccccc2)sc2nc3c(c(-c4ccco4)c12)CCCC3 | ? | ? | 3 | 13% | -3% | 14
CCOC(=O)c1ccc(NC(=O)c2cccc(S(=O)(=O)N3CCN(C(C)=O)CC3)c2)cc1 | ? | 9.3µM* | -3 | -1% | 5% | 3
COc1cccc(NC(=O)CCNC(=O)C2CCN(S(=O)(=O)c3ccc(F)cc3)CC2)c1 | -4% | -15% | -2 | 3% | · | -7
O=C(O)c1ccccc1C(=O)Nc1cc(-c2ccccc2)[nH]n1 | 63% | 50% | 2 | 2% | -5% | -2
